According to PubChem BioAssay (Tox21):
Results filed as inconclusive are left out. Activity calls are given as the source filed them. Unless noted, the call rests on the fitted dose curve.

Tests used:
[1] = target: Gonadotropin-releasing hormone receptor (Homo sapiens) (UniProt P30968); assay: Human gonadotropin-releasing hormone receptor (GnRHR) small molecule agonists, calcium flux assay in GnRHR-HEK293 cells (AID 1920063); further: nearly all actives have a fitted effect of over 35% in size
How it was run: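 Fluorescence kinetics (480 nm excitation, 540 nm emission; 3 min, 1 s steps) report calcium mobilisation in human GnRHR-HEK293 cells in agonist mode. Dye incubation: 1 h, 37 C.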

[2] = target: KiSS-1 receptor (Homo sapiens) (UniProt Q969F8); assay: Human kisspeptin (KISS1R) small molecule agonists, calcium flux assay in KISS1R-HEK293 cells (AID 1920064; active means well fitted activation curve with a large enough effect in the repeat runs)
KiSS-1 receptor (Homo sapiens), sequence (Q969F8 whole entry, looked up): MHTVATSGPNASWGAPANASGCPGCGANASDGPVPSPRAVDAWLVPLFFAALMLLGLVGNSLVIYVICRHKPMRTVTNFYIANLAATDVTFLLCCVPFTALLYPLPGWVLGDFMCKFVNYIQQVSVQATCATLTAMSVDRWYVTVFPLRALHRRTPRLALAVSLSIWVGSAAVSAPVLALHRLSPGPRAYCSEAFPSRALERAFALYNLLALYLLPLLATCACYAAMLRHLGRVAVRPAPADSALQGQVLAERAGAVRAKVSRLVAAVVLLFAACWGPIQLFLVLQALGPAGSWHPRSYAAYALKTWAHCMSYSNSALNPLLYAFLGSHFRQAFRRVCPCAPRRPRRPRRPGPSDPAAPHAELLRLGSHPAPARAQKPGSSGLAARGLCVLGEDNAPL
How it was run: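 Measures KISS1R agonism through calcium-sensitive dye fluorescence in stably transfected HEK293 cells, read for 3 min after pin-tool compound delivery; 15-point titrations in triplicate.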

[3] = p53 small molecule agonists, cell-based qHTS assay with human liver microsomes (AID 1963577);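 further: p53 response element beta-lactamase reporter cells with liver microsomes plus NADPH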
How it was run: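 16 h, 37 C exposure of p53RE-bla cells to compounds with human liver microsomes and NADPH (0.5 mg/mL final each); detection via LiveBLAzer mixture, 2 h dark at room temperature.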

[4] = p53 small molecule agonists, cell-based qHTS assay with rat liver microsomes (AID 1963578)
How it was run: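 With rat liver microsomes and NADPH present (0.5 mg/mL final each), p53RE-bla cells are treated with compound for 16 h at 37 C. LiveBLAzer detection mixture is then applied for 2 h at room temperature in the dark.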

[5] = p53 small molecule agonists, cell-based qHTS assay with human liver microsomes: qHTS cell viability counter screen (AID 1963579); further: nearly all actives have a fitted effect of over 45% in size
How it was run: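 In this multiplexed counter screen, the reporter plates were subsequently treated with CellTiter-Glo so that cell viability, reflected by luminescence, could be recorded for p53RE-bla cells dosed 16 h with compounds under microsomal activation (HLM and NADPH).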

[6] = p53 small molecule agonists, cell-based qHTS assay with rat liver microsomes: qHTS cell viability counter screen (AID 1963580); further: nearly all actives have a fitted effect of over 45% in size
How it was run: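 In HCT-116 cells carrying a p53 response element-bla reporter, compounds were metabolically activated in situ by rat liver microsomes with NADPH over 16 h. Cell ATP content then served as the cytotoxicity measure.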

[7] = p53 small molecule agonists, cell-based qHTS assay: qHTS cell viability counter screen (AID 1963581); further: nearly all actives have a fitted effect of over 45% in size
How it was run: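 In the same plates used for the p53 bla reporter, HCT-116 cells given compounds for 16 h at 37 C received CellTiter-Glo; luminescence was recorded 30 min later at room temperature.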

[8] = target: 5-hydroxytryptamine receptor 2A (Homo sapiens) (UniProt P28223); assay: 5-hydroxytryptamine receptor 2A (HTR2A) small molecule antagonists, cell-based qHTS assay (AID 1963586); further: nearly all actives have a fitted effect of over 45% in size; further: potency means the concentration at half of the fitted maximal effect
5-hydroxytryptamine receptor 2A (Homo sapiens), sequence (P28223 whole entry, looked up): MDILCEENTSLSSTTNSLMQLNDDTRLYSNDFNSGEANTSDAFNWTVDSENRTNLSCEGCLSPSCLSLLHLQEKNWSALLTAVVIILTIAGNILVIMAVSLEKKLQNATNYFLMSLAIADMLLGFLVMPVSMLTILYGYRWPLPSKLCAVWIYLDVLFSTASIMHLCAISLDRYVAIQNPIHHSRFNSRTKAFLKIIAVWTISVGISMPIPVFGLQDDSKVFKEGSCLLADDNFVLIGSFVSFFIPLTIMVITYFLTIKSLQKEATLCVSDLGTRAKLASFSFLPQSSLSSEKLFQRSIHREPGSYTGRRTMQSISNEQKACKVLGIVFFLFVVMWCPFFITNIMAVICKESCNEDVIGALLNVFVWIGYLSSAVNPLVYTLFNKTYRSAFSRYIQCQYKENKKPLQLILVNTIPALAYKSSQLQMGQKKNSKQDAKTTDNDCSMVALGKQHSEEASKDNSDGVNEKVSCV
How it was run: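 Antagonist-mode intracellular calcium assay: DOI (4 nM) added after 5 min compound pre-incubation at room temperature to dye-loaded HTR2A-CHO cells. Fluorescence followed for 3 min, sampled every second.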

[9] = target: 5-hydroxytryptamine receptor 2A (Homo sapiens) (UniProt P28223); assay: 5-hydroxytryptamine receptor 2A (HTR2A) small molecule agonists, cell-based qHTS assay (AID 1963587); further: nearly all actives have a fitted effect of over 30% in size
How it was run: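 HTR2A-CHO cells, plated 18 h at 37 C/5% CO2, dye-loaded 1 h at 37 C; compounds in DMSO added by pin tool (agonist mode). Intracellular calcium flux read as kinetic fluorescence on FDSS over 2 min at 1 s intervals.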

[10] = target: Muscarinic acetylcholine receptor M1 (Homo sapiens) (UniProt P11229); assay: Cholinergic receptor muscarinic 1 (CHRM1) small molecule antagonists, cell-based qHTS assay (AID 1963588); further: nearly all actives have a fitted effect of over 40% in size
Muscarinic acetylcholine receptor M1 (Homo sapiens), sequence (P11229 whole entry, looked up): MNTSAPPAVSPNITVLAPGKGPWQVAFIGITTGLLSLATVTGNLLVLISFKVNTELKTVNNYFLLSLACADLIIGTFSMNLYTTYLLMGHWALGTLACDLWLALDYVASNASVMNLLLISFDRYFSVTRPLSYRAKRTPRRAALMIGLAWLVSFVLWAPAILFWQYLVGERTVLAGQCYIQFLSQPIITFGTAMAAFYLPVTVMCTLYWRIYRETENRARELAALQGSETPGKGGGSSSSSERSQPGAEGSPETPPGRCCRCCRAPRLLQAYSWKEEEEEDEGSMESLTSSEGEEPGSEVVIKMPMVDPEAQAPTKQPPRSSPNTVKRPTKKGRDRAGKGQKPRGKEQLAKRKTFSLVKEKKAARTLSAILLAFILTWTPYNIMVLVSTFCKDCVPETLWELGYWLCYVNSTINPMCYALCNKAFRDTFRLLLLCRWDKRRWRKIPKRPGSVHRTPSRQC
How it was run: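 CHRM1-CHO calcium-flux assay, antagonist mode. Cells were seeded 18 h, dye-loaded 1 h at 37 C and given compound for 5 min at RT, then acetylcholine was added at 50nM. FDSS fluorescence was read 3 min; 15 concentrations, three runs.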

[11] = target: Muscarinic acetylcholine receptor M1 (Homo sapiens) (UniProt P11229); assay: Cholinergic receptor muscarinic 1 (CHRM1) small molecule agonists, cell-based qHTS assay (AID 1963589); further: nearly all actives have a fitted effect of over 35% in size
How it was run: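 Each compound was tested at 15 concentrations across three independent runs on dye-loaded CHO cells stably expressing human CHRM1, reading intracellular calcium fluorescence kinetically at 1 sec intervals.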

[12] = target: Beta-2 adrenergic receptor (Homo sapiens) (UniProt P07550); assay: Adrenergic beta2 receptor (ADRB2) small molecule antagonists, cell-based qHTS assay (AID 1963592); further: series mostly up to about 92 µM; nearly all actives have a fitted effect of over 50% in size
Beta-2 adrenergic receptor (Homo sapiens), sequence (P07550 whole entry, looked up): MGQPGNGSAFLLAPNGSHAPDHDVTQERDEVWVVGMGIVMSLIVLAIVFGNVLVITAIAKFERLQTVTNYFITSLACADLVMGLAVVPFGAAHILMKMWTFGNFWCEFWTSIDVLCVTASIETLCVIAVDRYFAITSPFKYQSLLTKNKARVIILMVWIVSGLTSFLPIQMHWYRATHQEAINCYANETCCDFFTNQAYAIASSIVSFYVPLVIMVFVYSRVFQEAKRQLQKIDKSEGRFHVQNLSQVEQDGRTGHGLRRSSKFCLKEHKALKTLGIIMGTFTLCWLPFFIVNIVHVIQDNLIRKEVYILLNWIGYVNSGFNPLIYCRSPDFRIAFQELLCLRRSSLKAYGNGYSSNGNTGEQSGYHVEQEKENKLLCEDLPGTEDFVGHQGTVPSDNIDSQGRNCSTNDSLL
How it was run: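 Cells (CHO, stable ADRB2 overexpression) incubated 18-20hr at 37C; compounds added from DMSO; agonist mix (1nM isoproterenol, 100uM IBMX, 25uM Ro-20-1724) added; 0.5hr RT; d2-cAMP and anti-cAMP-cryptate added; 1hr RT; 665/615 nm read.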

[13] = target: D(2) dopamine receptor (Homo sapiens) (UniProt P14416); assay: Dopamine D2 receptor (DRD2) small molecule agonists, cell-based qHTS assay (AID 1963594); further: nearly all actives have a fitted effect of over 35% in size
D(2) dopamine receptor (Homo sapiens), sequence (P14416 whole entry, looked up): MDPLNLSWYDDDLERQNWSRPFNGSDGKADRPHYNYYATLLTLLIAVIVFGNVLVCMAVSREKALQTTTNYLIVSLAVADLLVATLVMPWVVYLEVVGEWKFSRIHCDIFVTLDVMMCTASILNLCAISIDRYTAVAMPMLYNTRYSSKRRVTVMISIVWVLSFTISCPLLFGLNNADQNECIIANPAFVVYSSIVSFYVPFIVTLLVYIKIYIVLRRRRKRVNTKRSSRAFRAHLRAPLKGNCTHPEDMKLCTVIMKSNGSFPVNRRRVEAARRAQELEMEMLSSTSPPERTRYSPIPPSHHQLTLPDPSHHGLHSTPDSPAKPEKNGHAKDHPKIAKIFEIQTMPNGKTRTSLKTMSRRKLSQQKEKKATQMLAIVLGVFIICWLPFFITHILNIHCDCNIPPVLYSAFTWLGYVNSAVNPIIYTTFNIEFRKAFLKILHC
How it was run: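 HEK293 cells stably expressing DRD2 were cultured 24 h at 37 C, then given Ro20-1724 (0.1 mM final) and compounds for 10 min at room temperature. NKH477 (200nM) was then added for 30 min. cAMP was read by HTRF.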

[14] = target: D(2) dopamine receptor (Homo sapiens) (UniProt P14416); assay: Dopamine D2 receptor (DRD2) small molecule antagonists, cell-based qHTS assay (AID 1963595; active means well fitted inhibition curve with a large enough effect in the signal ratio in the repeat runs, with a control signal flat; the % refers to the signal ratio)
How it was run: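 Antagonism was scored as restored cAMP in HEK293-DRD2 cells. These cells were stimulated with 200 nM NKH477 and 12 nM quinpirole for 30 min at room temperature, in the presence of 0.1 mM Ro20-1724.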

[15] = G protein-coupled receptor (GPCR) small molecule agonists, calcium flux assay: HEK293 wild type cell line counter screen (AID 1920065)
How it was run: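 Readout: fluorescence at 480 nm excitation/540 nm emission, sampled at 1 s intervals for 3 min. Cells had been cultured 18 h, then dye-loaded 1 h at 37 C before compound or ATP addition.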

[16] = p53 small molecule agonists, cell-based qHTS assay (AID 1963582; active means well fitted activation curve with a large enough effect in the signal ratio in the repeat runs, not every such curve was filed as active; the % refers to the signal ratio)
How it was run: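 Compounds are pin-transferred in DMSO onto p53RE-bla cells and incubated 16 h at 37 C. The B/G FRET beta-lactamase substrate is then applied for 2 h at RT and fluorescence recorded.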

[17] = cAMP Responsive Elements (CRE) small molecule agonists, cell-based qHTS assay (AID 1963590)
How it was run: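 Cell line: CRE-bla HEK 293T; medium DMEM/10% dialyzed FBS/0.1 mM NEAA/1 mM pyruvate/25 mM HEPES; 3 h compound exposure; beta-lactamase FRET readout after 2 h substrate loading at RT.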

[18] = cAMP Responsive Elements (CRE) small molecule antagonists, cell-based qHTS assay (AID 1963591; active means well fitted inhibition curve with a large enough effect in the signal ratio in the repeat runs, not every such curve was filed as active; the % refers to the signal ratio)
How it was run: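 Inhibition of NKH477-driven (0.25 uM final) CRE-beta-lactamase signal in HEK293T cells, 3 h compound exposure at 37 °C, detected by FRET substrate fluorescence.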

[19] = target: Beta-2 adrenergic receptor (Homo sapiens) (UniProt P07550); assay: Adrenergic beta2 receptor (ADRB2) small molecule agonists, cell-based qHTS assay (AID 1963593);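 further: CHO cells stably overexpressing human ADRB2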
How it was run: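 CHO cells stably over-expressing ADRB2 were plated overnight at 37C, then dosed with compounds plus a stimulation mix containing 100uM IBMX and 25uM Ro-20-1724 for 0.5hr at room temperature. cAMP was measured by HTRF competition, 1hr.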

Measured: Potency

Gonadotropin-releasing hormone receptor (Homo sapiens), sequence (P30968 whole entry, looked up): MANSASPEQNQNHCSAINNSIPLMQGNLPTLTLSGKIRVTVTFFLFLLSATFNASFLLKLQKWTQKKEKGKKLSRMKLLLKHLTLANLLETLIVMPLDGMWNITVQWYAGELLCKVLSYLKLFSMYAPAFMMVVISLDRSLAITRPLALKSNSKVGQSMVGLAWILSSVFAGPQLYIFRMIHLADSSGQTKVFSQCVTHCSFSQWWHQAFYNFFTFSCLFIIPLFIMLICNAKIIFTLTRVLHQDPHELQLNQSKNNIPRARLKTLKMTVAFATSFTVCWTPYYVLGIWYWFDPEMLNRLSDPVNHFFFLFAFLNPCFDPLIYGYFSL

O=C(N/N=C/c1ccc([N+](=O)[O-])o1)c1ccc(O)cc1
inactive: [1] | [2] | [3] | [4] | [5] | [6] | [7] | [8] | [9] | [10] | [11] | [12] | [13] | [14]

COc1c2occc2cc2ccc(=O)oc12
inactive: [1] | [2] | [15] | [7] | [16] | [17] | [18] | [12] | [19] | [13] | [14]

CN(C)CC[C@@H](c1ccc(Cl)cc1)c1ccccn1
inactive: [1] | [2] | [15] | [7] | [16] | [17] | [18] | [13] | [14]

O=C(CCCN1CCC(O)(c2ccc(Cl)cc2)CC1)c1ccc(F)cc1
inactive: [1] | [2] | [15] | [7] | [16] | [17] | [18] | [12] | [19]

Cc1c(-c2ccc(O)cc2)n(Cc2ccc(OCCN3CCCCCC3)cc2)c2ccc(O)cc12
inactive: [1] | [2] | [15] | [8] | [11] | [12]

Cc1ccccc1
inactive: [1] | [2] | [15] | [9] | [10] | [11] | [17] | [18] | [12] | [13] | [14]

OCC(O)CO
inactive: [1] | [2] | [15] | [8] | [9] | [11] | [17] | [18] | [12] | [13] | [14]

CN1CCC(N(Cc2cccs2)c2ccccc2)CC1
inactive: [1] | [2] | [5] | [9] | [10] | [11] | [17] | [18] | [12]
active: [8] 365 nM

COc1ccc2cc([C@H](C)C(=O)O)ccc2c1
inactive: [1] | [2] | [15] | [7] | [16] | [18] | [12] | [13] | [14]

CC(=O)O[C@@]12CO[C@@H]1C[C@H](O)[C@@]1(C)C(=O)[C@H](O)C3=C(C)[C@@H](OC(=O)[C@H](O)[C@@H](NC(=O)OC(C)(C)C)c4ccccc4)C[C@@](O)([C@@H](OC(=O)c4ccccc4)[C@H]21)C3(C)C
inactive: [1] | [2] | [13] | [14]

CN1[C@@H]2CC[C@H]1CC(OC(=O)C(CO)c1ccccc1)C2 (stereo partly specified)
inactive: [1] | [2] | [15] | [17] | [18] | [12] | [14]
